Most compounds without a hit are left out; they make up all but 18% or so of the library.
LDHA inh: inhibitors of human lactate dehydrogenase A; P00338; purified LDHA, NADH/diaphorase-resazurin fluorescence; hits give low values; AID 1347041; activity change, % (values are at about 110 or 230 µM); actives 0.15% (n = 480,000); in the data active = activity change below about -30%; inconclusive = mostly about -25% to -30%
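Enzyme activity of human lactate dehydrogenase 5 (2 nM; 0.06 mM NADH, 0.2 mM pyruvate, 5 min, RT) is measured via a resazurin/diaphorase fluorescence readout of residual NADH.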
IL1B secr inh: inflammasome signaling inhibition, IL-1 beta readout | actives 4.7% (n = 360,000) | activity change, % at 57.5 µM | THP-1 LPS/ATP IL-1B secretion, AlphaLISA, 16 h; hits give low values; in the data active = activity change below about -50%; inconclusive = mostly about -30% to -49%
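THP-1 cells pretreated 1 hr with compounds (up to 57.5 uM final), then stimulated with LPS (250 ng/mL final) plus ATP (1.25 mM final); secreted IL-1B measured by AlphaLISA after 16 hr, decreased signal indicating inhibition.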
TDP1 cell CPT: growth inhibition of DT40 Tdp1-/-;hTDP1 cells with camptothecin (screen for TDP1 inhibitors); Potency, µM (top dose mostly 46.2 µM), most hits filed as inhibitors; AID 686979; actives 12% (n = 420,000); chicken DT40 Tdp1-/-;hTDP1 cells + 20 nM CPT, ATP luminescence, 48 h; note: nearly all actives have a fitted effect of over 55% in size
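Cell growth measured by CellTiter-Glo luminescence after a minimum 48 h, 37 C compound exposure with 20 nM CPT in Tdp1-knockout DT40 cells stably expressing hTDP1, seeded 400/well; qHTS titration format.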
VP16 counter: counter-screen for ROR gamma inhibitors: Gal4-VP16 reporter; Drosophila S2 Gal4-VP16 UAS-luciferase, luminescence, 20 h; actives 3.5% (n = 310,000); Potency, µM (titrated, usually from 53.6 µM), hits mostly inhibitors; AID 2546;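 note: Gal4-VP16 expression switched on by copper sulfate through the metallothionein promoter; nearly all actives have a fitted effect of over 50% in size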
RORg inh: blocks mouse ROR gamma transcriptional activity; P51450; actives 5.4% (n = 310,000); Drosophila S2 Gal4-RORgamma UAS-luciferase reporter, 20 h; Potency, µM (series often up to 53.6 µM), actives largely listed as inhibitors; AID 2551; note: nearly all actives have a fitted effect of over 60% in size
Target sequence (P51450 whole entry, looked up, the tested form may be a part): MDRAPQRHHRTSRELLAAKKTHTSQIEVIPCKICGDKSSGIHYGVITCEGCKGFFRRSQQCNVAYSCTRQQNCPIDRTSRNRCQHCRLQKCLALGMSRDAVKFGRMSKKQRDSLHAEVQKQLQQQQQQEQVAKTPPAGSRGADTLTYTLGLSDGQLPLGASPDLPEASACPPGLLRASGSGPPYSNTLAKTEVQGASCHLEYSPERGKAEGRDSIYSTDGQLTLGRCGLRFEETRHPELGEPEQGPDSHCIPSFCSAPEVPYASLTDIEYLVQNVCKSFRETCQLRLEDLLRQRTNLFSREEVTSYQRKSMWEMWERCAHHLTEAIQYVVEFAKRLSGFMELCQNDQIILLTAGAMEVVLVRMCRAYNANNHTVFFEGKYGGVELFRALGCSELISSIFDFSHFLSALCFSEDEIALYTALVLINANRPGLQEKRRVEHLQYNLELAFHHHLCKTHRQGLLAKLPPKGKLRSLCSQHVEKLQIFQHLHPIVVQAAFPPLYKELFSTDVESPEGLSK
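Drosophila Schneider cells stably carrying a metallothionein-driven Gal4 DBD–ROR gamma fusion and a UAS-Photinus luciferase reporter were exposed to compound for 1 hr, then induced with copper sulfate (700 uM final) for 20 hr at ambient temperature before luminescence reading.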
DT40 TDP1 no CPT: qHTS for Inhibitors of human tyrosyl-DNA phosphodiesterase 1 (TDP1): qHTS in cells in absence of CPT; actives 15% (n = 420,000); DT40 Tdp1-/- hTDP1 cells, no CPT, ATP luminescence, 48 h; Potency, µM (highest dose often 46.2 µM), actives largely listed as inhibitors; AID 686978, 2013; note: nearly all actives have a fitted effect of over 55% in size
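DT40 Tdp1-/-;hTDP1 cells, no CPT (DMSO vehicle only), 400 cells/well; compounds pin-transferred; ≥48 hr, 37 °C; CellTiter-Glo 30 min RT dark, luminescence read.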
Numbers stand for hits; . = inactive; ? = inconclusive; / = no result shown; [ ] = another dose, or the depositor's remark. Unless noted, calls come from the whole dose curve; as a rule, active = well fitted curve in the direction sought with a large enough effect; inconclusive = small, poorly fitted or top-dose-only effect, or another doubt; inactive = no such curve, though single readings can be large; an effect the other way counts as inactive or inconclusive.

SMILES	LDHA inh	IL1B secr inh	TDP1 cell CPT	VP16 counter	RORg inh	DT40 TDP1 no CPT
COc1ccc(-c2c(C#Cc3ccsc3)c3cc(-c4ccc(OC)c(F)c4)ccc3n2C)cc1	.	.	?	/	/	?
COc1cc(NC(=O)c2cccc(Cl)c2)c(OC)cc1NC(=O)CN1CCCCC1	.	-79	?	.	.	?
CCCCn1c(Nc2ccccc2)nc2ccccc21	.	.	.	.	.	.
N/C(=N\OS(=O)(=O)c1ccc(Cl)cc1)c1ccccn1	.	.	?	.	.	16µM
CCCNc1nc(-c2cc(C)n(NC(=O)c3nn(C)c(=O)c4ccccc34)c2C)cs1	.	/	/	/	/	/
Cn1ccc2c(-c3ccc(C(=O)O)cc3)cc3c(c21)C1CCC3O1 (configuration not stated)	.	.	.	/	/	.
COc1ccc(C(=O)Nc2cccc(C(=O)N/N=C/c3ccc(OC)cc3OC)c2)cc1	.	.	.	14µM	10µM	.
COc1ccc(CCNC(=O)c2cc(-c3ccccn3)nc3c(Cl)cccc23)cc1OC	.	.	.	.	.	?
CN(c1ccccc1)S(=O)(=O)c1ccc(NC(=O)c2ccccc2)cc1	.	?	.	.	?	?
CNC(=O)c1ccc(NC(=O)c2cccc[n+]2[O-])cc1	.	/	/	/	/	/
CCCn1c(NC(=O)c2cccc(S(=O)(=O)N3CCCC3)c2)nc2ccccc21	.	-92	23µM	6.3µM	2.8µM	13µM
O=C(Nc1ccccc1)C1=C(c2ccccc2)SCCO1	.	/	/	/	/	/
CC1=Nc2cc(C(=O)NC(C)C)ccc2Sc2ccc(C)cc21	.	/	4.6µM	/	/	4.1µM
CC(c1cc2ccccc2o1)N(C)Cc1nnc(-c2ccccc2)o1 (configuration not stated)	.	/	/	/	/	/
CCCCNc1nnc(SCC(=O)N2CCN(S(=O)(=O)c3ccc4ccccc4c3)CC2)s1	.	-54	?	.	.	23µM
CCCCNc1c(-c2ccccn2)nc2nc(C)cc(C)n12	.	.	?	/	/	?
COc1cc(OC)cc(C(=O)NC(=S)Nc2cccnc2)c1	.	.	.	.	.	?
O=C(N/N=C/c1ccccc1O)C1SCCCS1	.	.	11.6µM	5.01µM	0.794µM	6.51µM
Cc1cc(C)c(CCNC(=O)NNc2nc(C)cc(C)n2)c(C)c1	.	/	/	/	/	/
COc1ccccc1CNC(=O)c1ccc(CS(=O)(=O)c2c(Cl)cccc2Cl)o1	.	/	?	/	/	?
CNc1cc(F)nc(F)n1	.	.	18.4µM	.	.	16.4µM
CCN(CC)C(=O)CCc1ccc(C(C)(C)C)cc1	.	/	/	/	/	/
CCN(CC)c1ccc(NC(=O)c2cccc(F)c2)c(C)c1	.	.	4.6µM	.	.	3.3µM
Cn1c(=O)cc(SCC(=O)N2CCN(c3ccccc3)CC2)c2ccccc21	.	.	16µM	.	.	?
O=C(O)C(c1c[nH]c2cc(F)ccc12)N1CCN(C2=Nc3ccccc3Oc3ccccc32)CC1 (configuration not stated)	.	/	/	/	/	/
SMILES	LDHA inh	IL1B secr inh	TDP1 cell CPT	VP16 counter	RORg inh	DT40 TDP1 no CPT
COc1cc(OC)cc(-c2nc(-c3nonc3N)no2)c1	.	/	/	/	/	/
CCOc1cccc(CNCc2cccs2)c1OCc1ccccc1	.	/	/	/	/	/
COc1cc(OC)cc(C(=O)NCc2n[nH]c(=S)n2-c2ccccc2)c1	.	.	.	.	.	.
Cc1cccc(CSCc2ccc(C(=O)NC(C)C)o2)c1	.	.	?	.	?	?
COc1ccc(C)cc1S(=O)(=O)N(CC(=O)NCc1ccc(Cl)cc1)Cc1ccccc1	.	-61	21µM	.	.	?
C/C=C/c1ccc(OCC(=O)O)c(OC)c1	.	.	.	.	.	.
COc1ccc(/C=C(\C#N)c2nc3ccccc3[nH]2)cc1O	.	?	15µM	.	?	21µM
Cc1nc(SCC(=O)NCc2ccc(S(=O)(=O)N3CCOCC3)cc2)n(C2CCCC2)c1C	.	/	/	/	/	/
COc1cccc(NC(=S)N2CCN(c3ccc([N+](=O)[O-])cc3)CC2)c1	.	.	6.51µM	.	.	10.3µM
Cc1c(C(=O)N2CCN(c3ccc([N+](=O)[O-])cc3)CC2)oc2ccccc12	.	.	?	/	/	16.4µM
Cc1ccc(C)c(/C(O)=C2\C(=O)C(=O)N(c3nnc(C)s3)C2c2ccccc2)c1 (configuration not stated)	.	/	/	/	/	/
Cc1onc(-c2ccccc2)c1C(=O)NC(=S)NNC(=O)c1ccncc1	.	.	?	?	?	?
Cc1ccc(NC(=O)N2CC3CCCN3c3ccccc32)cc1Cl (configuration not stated)	.	/	?	/	/	16µM
CC(C)(C)c1ccc(CSc2nc(N)cc(=O)[nH]2)cc1	.	.	23µM	7.9µM	.	18µM
CCCCN(C(=O)CCCSc1nc2ccccc2[nH]1)c1c(N)n(Cc2ccccc2)c(=O)[nH]c1=O	.	-90	.	.	.	.
CC(C#N)OC(=O)c1ccccc1Cc1ccccc1 (configuration not stated)	.	/	/	/	/	/
O=[N+]([O-])c1cccc(/C=N\N=C2c3ccccc3-c3ccccc32)c1O	.	.	?	20µM	10µM	16µM
C=CCC[C@@H](Cc1ccc(F)cc1)C(=O)OC[C@@H]1CCCN1C(=O)[C@@H](CC=C)CC(=O)N(CCO)Cc1ccccc1	.	-73.2	16.4µM	/	/	18.4µM
CCSc1nc2n(n1)C(c1cccs1)C1=C(CCCC1=O)N2 (configuration not stated)	.	/	/	/	/	/
FC(F)(F)c1ccc(/C=N/Nc2ccc(Cl)c(Cl)c2)cc1	.	/	/	/	/	/
CCC(=O)N1c2ccccc2CC1C(=O)NCCN1CCN(c2ccccc2F)CC1 (configuration not stated)	.	/	?	/	/	?
COc1ccc(CNC(=O)c2cc3c(=O)n(Cc4ccco4)ccc3nc2C)cc1	.	/	.	/	/	.
CCSc1nc2c(c(=O)[nH]c(=O)n2C)n1CC(O)COc1ccc(Cl)cc1 (configuration not stated)	.	/	?	/	/	9.2µM
N#CC(C#N)=C1C=CC=CN1/C(=C\c1ccccc1)C(=O)c1cccs1	.	.	1.03µM	?	.	3.66µM
O=C(c1cccs1)N1C[C@@H](n2cc(-c3ccc(F)cc3)nn2)[C@H](O)C[C@@H]1c1ccc(Cl)cc1	.	.	13µM	/	/	23.1µM
SMILES	LDHA inh	IL1B secr inh	TDP1 cell CPT	VP16 counter	RORg inh	DT40 TDP1 no CPT
CC(C)Cc1ccc(C(C)NC(=O)Cn2nc(-c3ccc(F)cc3)oc2=O)cc1 (configuration not stated)	.	/	/	/	/	/
Cc1sc2nc(CSCC(=O)N(C)c3ccccc3)[nH]c(=O)c2c1C	.	.	23.1µM	.	?	16.4µM
CC(C)OC(=O)CC1C(=O)NCCN1C(=S)NC(=O)c1ccccc1 (configuration not stated)	.	.	.	.[10 µM]	.	.
COCCn1c(-c2cccs2)nc2nc3ccccc3nc21	.	.	?	.	.	?
CCOC(=O)c1ccc(NC(=O)COc2cc3oc(=O)c(CC(C)O)c(C)c3cc2Cl)cc1 (configuration not stated)	.	.	.	.	.	.
Cc1cc2oc(=O)cc(CN3CCN(CC(=O)N4CCCCC4C)CC3)c2cc1C (configuration not stated)	.	/	/	/	/	/
O=C(O)CCC(=O)C1CC(=O)OC1C(=O)O (configuration not stated)	.	/	/	/	/	/
Cc1nc2nc(SCC(=O)NC3CCC(C)CC3)nn2c(C)c1Cc1ccccc1 (configuration not stated)	.	/	18.4µM	/	/	?

Assay outcomes as filed in PubChem.
